# Laboratory results as given in PubChem BioAssay AID886 (National Center for Advancing Translational Sciences (NCATS), 2007).
# “And” between values parts separate entries of the source, which are not always exact repeats. Equal entries are not always repeated. The campaign covered roughly 73,000 compounds. About 2,500 (3.4%) were called active. Another 7% or so got no clear call; they are omitted. Calls come from the whole dose curve; as a rule, active = well fitted inhibition curve with a large enough effect; inconclusive = small, poorly fitted or top-dose-only effect; inactive = no such curve, though single readings can be large or run the other way. Shown is part of a subset that was picked to be rich in actives.
# Biological target: 3-hydroxyacyl-CoA dehydrogenase type-2 (Homo sapiens) (UniProt Q99714)
# Sequence (Q99714 whole entry, looked up): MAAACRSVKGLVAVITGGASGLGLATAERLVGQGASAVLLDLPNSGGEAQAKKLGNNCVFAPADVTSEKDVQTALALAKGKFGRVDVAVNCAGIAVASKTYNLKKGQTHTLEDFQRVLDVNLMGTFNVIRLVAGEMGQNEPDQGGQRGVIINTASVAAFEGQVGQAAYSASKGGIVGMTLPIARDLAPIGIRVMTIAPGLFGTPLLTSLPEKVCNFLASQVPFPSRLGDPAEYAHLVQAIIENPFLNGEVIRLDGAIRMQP
# Sequence (Q99714 whole entry, looked up): as above
# Assay: qHTS Assay for Inhibitors of HADH2 (Hydroxyacyl-Coenzyme A Dehydrogenase, Type II); note: nearly all actives have a fitted effect of over 60% in size
# Conditions: recombinant HADH2, NADH fluorescence, beta-hydroxybutyryl-CoA; series mostly up to 57.1 µM; activity change, negative = inhibition: at the top concentration
# Text: Assay Overview: NIH Molecular Libraries Screening Centers Network [MLSCN] NIH Chemical Genomics Center [NCGC] Structural Genomics Consortium [SGC] Grant Number: None HADH2: Hydroxyacyl-Coenzyme A dehydrogenase, type II, was supplied by researchers at the Structural Genomics Consortium, Oxford University lab (PI Udo Oppermann). The mitochondrial enzyme 17-hydroxysteroid dehydrogenase type 10 (HSD17-10) previously classified as type II hydroxyacyl-CoA dehydrogenase (HADH2) catalyzes the NAD+ dependent oxidation of a variety of substrates including acyl-CoAs, androgens and neurosteroids as well as bile acids(Shafqat N, Marschall HU, Filling C, et al. Biochemical Journal. 2003;376(Pt 1):49-60). The role in neurodegeneration by binding to amyloid-peptide led to its identification (Oppermann UC, et al FEBS Letters. 1999;451(3):238-242 and Yan SD, et al. Nature. 1997;389(6652):689-695), and mutations in its gene appear to be causative for 2-methyl-3-hydroxybutyryl-CoA dehydrogenase deficiency (Ofman R, et al. American Journal of Human Genetics. 2003;72(5):1300-1307). The enzyme was produced by E.coli fermentation as His-tagged recombinant for the purpose of X-ray structure determination, and had been mass-spectrometry characterized. Inhibition of HADH2 activity was screened by utilizing beta-hydroxybutyryl coenzyme A as an electron donor and NAD+ as an electron acceptor/cofactor. An increase in the fluorescence intensity due to conversion of NAD+ to NADH was used to measure the enzyme activity.
# Assay Protocol: Buffer: 100 mM Tris-HCl pH 9.0, containing 0.01 % Tween-20. Reagents/Controls: Buffer in columns 3 and 4 as negative control (no enzyme). Substrate/cofactor solution: 1 mM NAD+ and 90 uM beta-hydroxybutyryl coenzyme A (Sigma-Aldrich, St. Louis, MO) final concentrations dispensed throughout the plate. Enzyme: 20 nM HADH2 final concentration in columns 1, 2, 5-48. Column 1 is neutral (100% activity). Column 2 contained titration of apomorphine (Sigma-Aldrich, A 4393, PubChem CID 2215, top concentration 500 uM, then 1:2 dilution in duplicate) Assay Steps: Three uL of enzyme were dispensed to 1536-well Greiner black solid bottom plates. Compounds and controls (23 nL) were transferred via Kalypsys PinTool. The plates were incubated for 15 min at room temperature, and then 1 uL of substrate/cofactor solution was added to start the reaction. The plates were immediately transferred to and read every 30 seconds for 4 min on ViewLux High-throughput CCD imager (Perkin-Elmer) using 360 nm excitation and 450 nm emission fluorescence protocol. The fluorescence intensity difference between the last and the first time points was used to compute reaction progress.
# % is set by controls: 0 for no effect and ±100 for the full control effect; potency is the fitted concentration of half-maximal effect.
SMILES,Potency,"activity change, negative = inhibition"
CC(Cl)Cl,,-6.68% (inactive)
O=[N+]([O-])c1ccc(Cl)c(Cl)c1,31.6 µM (active),
Clc1ccccc1,,-7.99% (inactive)
O=C(O)C(=O)Cc1ccc2c(c1)OCO2,,-12.9% [at 11.4 µM] (inactive)
c1ccc(CN2CC[C@@]3(CCCNC3)C2)cc1,,-3.09% (inactive)
NCC[Se][Se]CCN,,1.13% [at 11.4 µM] (inactive)
Nc1ccc([N+](=O)[O-])cc1,,-6.3% (inactive)
C/C(=C\C=C/[C@@H](C)C(=O)O)[C@H]1CN[C@H](C(=O)O)[C@@H]1CC(=O)O,,1.54% (inactive)
Cc1cc(-c2ccc(N)c(C)c2)ccc1N,,-17.4% (inactive)
Nc1ccc(Cc2ccc(N)c(Cl)c2)cc1Cl,,-16.3% (inactive)
C[C@H](Br)C(=O)N[C@H](CO)C(=O)O,,-0.293% [at 11.4 µM] (inactive)
CC(=O)O[C@H]1CC[C@@]2(C)[C@@H](CC[C@H]3[C@H]2CC(=O)[C@]2(C)[C@@H]3C[C@@H](N3CC3)[C@H]2C(C)=O)C1,,16.9% [at 11.4 µM] (inactive)
Cc1cccc([C@H](C)c2cnc[nH]2)c1C,,0.0117% (inactive)
ClC(Cl)(Cl)c1ccccc1,inactive,
N[C@H](Cc1o[nH]c(=O)c1Cl)C(=O)O,,-1.53% (inactive)
COc1ccc(CN2CCN(c3ccccc3F)CC2)c(OC)c1,,-2.55% [at 11.4 µM] (inactive)
CCOC(=O)c1c(-c2ccccc2)oc2ccc(OC(=O)N(C)C)cc12,7.94 µM (active),
CC[C@]1(O)C(=O)OCc2c1cc1n(c2=O)Cc2cc3ccccc3nc2-1,,-8.11% (inactive)
O=C1C2(Cl)C3(Cl)C4(Cl)C(Cl)(Cl)C5(Cl)C3(Cl)C1(Cl)C5(Cl)C24Cl (stereo not given),inactive,
ClCCBr,,-7.21% (inactive)
CC(C)(c1ccccc1)c1ccc(O)cc1,,-14.8% (inactive)
Clc1ccc([C@@H]2C[C@H]3CC[C@@H]2N3)cn1,,-0.0351% (inactive)
COC(=O)N(c1ccc(OC)cc1)P1(=S)OCCC(C)O1 (stereo not given),1 µM (active),
BrC1C(Br)C(Br)C(Br)C(Br)C1Br (stereo not given),25.1 µM (active),
CCCCN1C2CCC1CC(OC(c1ccc(F)cc1)c1ccc(F)cc1)C2 (stereo not given),,3.59% (inactive)
CC(C)(O/N=C(\C(=O)N[C@@H]1C(=O)N2C(C(=O)[O-])=C(C[n+]3ccccc3)CS[C@@H]12)c1csc(N)n1)C(=O)O,7.94 µM (active),
Fc1ccc(C(OCCN2CCN(C/C=C\c3ccccc3)CC2)c2ccc(F)cc2)cc1,,-4.71% (inactive)
C[C@@]12CC[C@H]3[C@@H](CC[C@]4(O)C[C@H](O)CC[C@@]34C=O)[C@]1(O)CC[C@@H]2C1=CC(=O)OC1,,-3.49% [at 25.6 µM] (inactive)
NC[C@H](O)c1ccc(O)cc1,inactive,
CC(=O)c1c(O)c(C)c(O)c(Cc2c(O)c3c(c(C(=O)/C=C\c4ccccc4)c2O)OC(C)(C)C=C3)c1O,12.6 µM (active) and 1 µM (active),
